# Laboratory results: PubChem BioAssay (Tox21)
# Several values for one entry are separate records, joined by “and”; a condition that tells them apart may be missing. Equal entries are not always repeated. Results filed as inconclusive are left out. A call without a number means that no potency is given here. Activity calls are given as the source filed them. Calls come from the whole dose curve; as a rule, active = well fitted cell-killing curve with a large enough effect in the repeat runs; inconclusive = weak or mixed curves, or effect the other way; inactive = flat fitted curve, though single readings scatter.
# Assay: qHTS assay to identify small molecule antagonists of the androgen receptor (AR) signaling pathway using the MDA cell line - cell viability counter screen (AID 743041; note: nearly all actives have a fitted effect of over 45% in size)
# Conditions: MDA-kb2 viability, CellTiter-Fluor, 16 h, cells co-treated with R1881 androgen agonist; series mostly up to 70.3 µM
# Description: National Center for Advancing Translational Sciences [NCATS]
# NIH Chemical Genomics Center [NCGC]
# U.S. Environmental Protection Agency [EPA]
# National Institutes of Environmental Health Sciences [NIEHS]
# National Toxicology Program [NTP]
# U.S. Food and Drug Administration [FDA]
# Androgen receptor (AR), a nuclear hormone receptor, plays a critical role in AR-dependent prostate cancer and other androgen related diseases. Endocrine disrupting chemicals (EDCs) and their interactions with steroid hormone receptors like AR may cause disruption of normal endocrine function as well as interfere with metabolic homeostasis, reproduction, developmental and behavioral functions. To identify the compounds that inhibit AR signaling, MDA-kb2 AR-luc cell line (from ATCC, deposited by Wilson et al.) was used to screen the Tox21 10K compound library. MDA-kb2 AR-luc cell line is human breast carcinoma cell line that was stably transfected with a luciferase reporter gene under control of the MMTV promoter containing response elements for both androgen receptor (AR) and glucocorticoid receptor (GR). The cytotoxicity of the Tox21 compound library against the MDA-kb2 AR-luc cell line was tested in parallel by measuring the cell viability using CellTiter-Fluor assay (Promega, Madison, WI) in the same wells.
# Tox21 Assay Protocol Summary:
# MDA-kb2 AR-luc cells were dispensed at 3,000 cells/4 uL/well of culture medium into white wall/solid-bottom 1536-well plates using a Multidrop Combi (ThermoFisher Scientific, Waltham, MA) dispenser. After the assay plates were incubated at a 37C and 0% CO2 for 5 hr, 23 nL of compounds dissolved in DMSO, positive controls or DMSO only was transferred to the assay plate by a Pintool station (Kalypsys, San Diego, CA), followed by addition of 1 uL of agonist (R1881) in culture medium using a Bioraptr Flying Reagent Dispenser (FRD) workstation (Beckman Coulter, Indianapolis, IN, USA). The plates were incubated at a 37C and 0% CO2 for 16 h. After 15.5 h incubation, 1uL of CellTiter-Fluor reagent (Promega) was added using a Bioraptr FRD to each plate for measuring cytotoxicity. The fluorescence intensity was quantified on a ViewLux plate reader (PerkinElmer, Shelton, CT) following 30 min incubation at 37C and 0% CO2.
# Potency is the fitted concentration of half-maximal effect.
row,Compound,Potency
1,Cc1cc(N)c(S(=O)(=O)O)cc1Cl,inactive
2,O=C(Nc1cccc([N+](=O)[O-])c1)c1cc2ccccc2cc1O,10.9 µM (active)
3,CC(C)C(C)(C)C(C)(C)C(C)(C)S,inactive
4,Oc1cccc2cc3cccc(O)c3c(O)c12,inactive
5,CCCCCCCCCCCCCC[P+](CCCC)(CCCC)CCCC (tested in a mixture with another compound),5.48 µM (active)
6,Cc1ccc(-n2nc(C(C)(C)C)cc2NC(=O)Nc2ccc(OCCN3CCOCC3)c3ccccc23)cc1,inactive
7,O=C(O)c1c(Cl)cccc1Cl,inactive
8,OCCCCCCCCCCCCBr,inactive
9,O=C(Nc1cccc(C(F)(F)F)c1)c1cc(Br)cc(Br)c1O,11.9 µM (active) and 10.9 µM (active)
10,CN1CCN(CCC(=O)N2c3ccccc3Sc3ccc(C(F)(F)F)cc32)CC1,inactive
11,CCCCCCCCCCC=O,inactive
12,Cn1cc(C(=O)[C@@H]2CCc3nc[nH]c3C2)c2ccccc21,inactive
13,Nc1ccc(N)c2ccccc12,43.2 µM (active)
14,CCCCCCCCOc1ccccc1C(=O)Nc1ccc(C(=O)OCC[N+](C)(CC)CC)cc1,inactive
15,C[n+]1cc2c3c(ccc2c2ccc4cc5c(cc4c21)OCO5)OCO3,26.6 µM (active)
16,O=C1c2c(O)ccc(Nc3ccc(CCO)cc3)c2C(=O)c2c([N+](=O)[O-])ccc(O)c21,inactive
17,O=C1c2ccccc2Cc2ccccc21,inactive
18,Oc1c(Cl)cc(Cl)c2cccnc12,11.1 µM (active)
19,CCCCC(CC)COP(=O)(O)OCC(CC)CCCC (stereo not given),inactive
20,CC(C)OC(=O)c1cc2c(OCC(O)CNC(C)(C)C)cccc2[nH]1 (stereo not given),inactive

row,Compound,Potency
1,CCC1OCC(COc2ccc(Oc3ccccc3)cc2)O1 (stereo not given),inactive
2,[O-][n+]1ccccc1SSc1cccc[n+]1[O-],1.56 µM (active)
3,O=[N+]([O-])c1ccccc1Nc1ccccc1,inactive
4,CC(C)=CCOc1ccc(/C=C/C(=O)c2ccc(OCC=C(C)C)cc2OCC(=O)O)cc1,inactive
5,NC(=O)CC[C@@H]1NC(=O)[C@H](Cc2ccccc2)NC(=O)[C@H](Cc2ccc(O)cc2)NC(=O)CCSSC[C@@H](C(=O)N2CCC[C@H]2C(=O)N[C@@H](CCCN=C(N)N)C(=O)NCC(N)=O)NC(=O)[C@H](CC(N)=O)NC1=O,inactive
6,CCCCCCCCCCCCCCCC(=O)OC[C@H](O)[C@H]1OC(=O)C(O)=C1O,inactive
7,CC(C)c1ccc2c(c1)CC[C@H]1[C@](C)(CN)CCC[C@]21C,24.3 µM (active)
8,O=C(OC[C@H]1O[C@@H](OC(=O)c2cc(O)c(O)c(OC(=O)c3cc(O)c(O)c(O)c3)c2)[C@H](OC(=O)c2cc(O)c(O)c(OC(=O)c3cc(O)c(O)c(O)c3)c2)[C@@H](OC(=O)c2cc(O)c(O)c(OC(=O)c3cc(O)c(O)c(O)c3)c2)[C@@H]1OC(=O)c1cc(O)c(O)c(OC(=O)c2cc(O)c(O)c(O)c2)c1)c1cc(O)c(O)c(OC(=O)c2cc(O)c(O)c(O)c2)c1,22.1 µM (active)
9,C[C@@H]1C[C@H]2[C@@H]3CCC4=CC(=O)C=C[C@]4(C)[C@@]3(Cl)[C@@H](O)C[C@]2(C)[C@@]1(OC(=O)c1ccco1)C(=O)CCl,inactive
10,CN(C)c1ccc(C2(c3ccc(N(C)C)cc3)OC(=O)c3cc(N(C)C)ccc32)cc1,inactive
11,CCN(C(=O)N(CC)c1ccccc1)c1ccccc1,inactive
12,CCCCCCCCCCn1cc[n+](CCCCCCCCCC)c1C,24.4 µM (active)
13,CCc1cc(SCc2sc(-c3ccc(C(F)(F)F)cc3)nc2CN2CCN(c3ccc(OC)cc3)CC2)ccc1OCC(=O)O,inactive
14,C/C=C(\C)C(=O)OCc1ccccc1,inactive
15,CCC1=C[C@@H]2CN(C1)Cc1c([nH]c3ccccc13)[C@@](C(=O)OC)(c1cc3c(cc1OC)N(C)[C@H]1[C@@](O)(C(=O)OC)[C@H](OC(C)=O)[C@]4(CC)C=CCN5CC[C@]31[C@@H]54)C2,inactive
16,Clc1ccc2nsnc2c1NC1=NCCN1,inactive
17,CCOC(=O)O[C@H](C)OC(=O)c1ccc2c(c1)cc(C(=O)NC1CCN(C(C)C)CC1)n2Cc1cc(-c2ccc(Cl)s2)on1,57.1 µM (active)
18,C/C=C1/C(=O)C[C@H]2[C@@H]3CCC4=CC(=O)CC[C@]4(C)[C@H]3CC[C@]12C,inactive
19,CCCCCCCC[P+](CCCCCCCC)(CCCCCCCC)CCCCCCCC,6.08 µM (active)
20,CCCCCCCCCCCCCCCC[N+](C)(C)CCN(Cc1ccc(OC)cc1)c1ncccn1,inactive
